Test results reported in PubChem BioAssay.
For part of these data: Results with a measured potency or affinity are listed apart. Results filed as inconclusive are left out. The list shows a part of the results. Active and inactive are the calls of the source. Unless noted, no rule for the calls is given here.

Legend:
[1] = cytotoxicity in PAX8-dependent RMG-1 cells, dose response, cell-based, cherry-pick (AID 687029;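 active = signal drop whose fitted half-maximal concentration is at most twice the top valid dose, in every test run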;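 also: cells exposed to compound for 96 hours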)
[2] = non-specific cell cytotoxicity, dose response, cytotoxicity control for PAX8 inhibitor project, plate reader, dry powder samples (AID 743021)
[3] = DNA binders by acridine orange displacement, dose response, counter-screen for EWS/Fli inhibitor project, biochemical, fluorescence polarization, cherry-pick (AID 720586;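 active = fitted curve reaches a 35% signal fall AC35 below twice the sample's top valid tested dose, actives reach about 48 µM in these data; inactive = the rest, including activity in the rising direction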;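 also: 0% = neutral control median and -100% = 10 µM mitoxantrone control median; lower polarization ratio signals compound binding to DNA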)
[4] = HepG2 cell cytotoxicity, dose response, cytotoxicity control, plate reader, cherry-pick, antagonist series (AID 743416);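 also: 0% = neutral control wells and -100% = positive control wells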
[5] = cytotoxicity in IOSE-T80 ovarian epithelial cells, dose response, selectivity assay for PAX8 inhibitor project, cell-based, cherry-pick (AID 687032;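 active = fitted half-maximal concentration for viability loss no higher than twice the top valid dose, in every repeat run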;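 also: cells exposed to compound for 96 h before reading; 0% = neutral control wells and -100% = 2 µM mitoxantrone kill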)
[6] = inhibitors of CMV-promoter luciferase reporter, dose response, counter-screen for Pax8 inhibitor project, cell-based, HEK293, luminescence, dry powder (AID 743020;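 active = signal-lowering compounds whose fitted half-maximal concentration is at or below twice the top tested dose in every run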;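 also: HEK293 cells stably expressing the CMV luciferase reporter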)
[7] = IGROV1 ovarian cancer cell cytotoxicity, dose response, PAX8 inhibitor project, plate reader, dry powder samples (AID 743043);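 also: more negative means fewer viable cells or more cytotoxicity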
[8] = NIH:OVCAR-3 ovarian cancer cell cytotoxicity, dose response, PAX8 inhibitor project, plate reader, dry powder samples (AID 743044); conditions: max activity: at 35 µM, hits give low values unless noted
[9] = IOSE-T80 ovarian epithelial cell cytotoxicity, dose response, cytotoxicity control for PAX8 inhibitor project, plate reader, dry powder samples (AID 743045);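 also: 0% = neutral control median and -100% = positive control median; more negative values mean more cell killing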
[10] = A2780 ovarian cancer cell cytotoxicity, dose response, cytotoxicity control, plate reader, dry powder samples (AID 743046);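 also: 0% = neutral control wells and -100% = cytotoxic reference compound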
[11] = cytotoxicity in OVCAR8 ovarian cancer cells, dose response, PAX8 project, cell-based, plate reader, dry powder samples (AID 743197)

CC[C@@H]1CCC[C@@H](O)[C@@H](C)C(=O)O[C@H](C)[C@@H](C)C/C=C(C)/C(OC)=C\C(=O)N(C)C([C@@H](C)CC)C(=O)N(C)[C@@H](C(C)C)C(=O)N(C)[C@@H](COC)C(=O)N2CCC[C@H]2C(=O)N(C)[C@@H](C(C)C)C(=O)N2CCC[C@H]2C(=O)O1 (some centres undefined)
inactive: outcome [1] | outcome [2]

O=S(=O)(NC1CCCCC1N1CCN(c2ccccc2F)CC1)c1ccccc1 (centres undefined)
inactive: outcome [1] | outcome [2]

Cc1ccc(S(=O)(=O)N2CCCCC2)cc1NC(=O)Cn1ncc(Cl)c(Cl)c1=O
inactive: outcome [1] | outcome [2]

COc1cc([C@@H]2c3cc4c(cc3[C@H](O)[C@H]3COC(=O)[C@H]23)OCO4)cc(OC)c1OC
inactive: outcome [1] | outcome [2]

CCCCC(=O)NC(c1ccccc1)c1ccc2cccnc2c1O (centres undefined)
inactive: outcome [1] | outcome [2]

CC(=NNc1cc(C)c2ccccc2n1)c1ccccn1
inactive: outcome [1] | outcome [2]

CN(C)c1ncnc2c1nnn2C1OC(CO)C(O)C1O (centres undefined)
inactive: outcome [1] | outcome [2]

CCCCC(=O)NC(c1ccccc1OC)c1ccc2cccnc2c1O (centres undefined)
inactive: outcome [1] | outcome [2]

O=C(NCCc1ccccc1F)c1ccc2c(c1)OCCO2
inactive: outcome [1] | outcome [2]

COc1ccc2c(C)nc(Nc3nc(-c4ccccc4)cc(=O)[nH]3)nc2c1
inactive: outcome [1] | outcome [2]

COc1ccc(C[C@H](N)C(=O)N[C@H]2[C@@H](O)[C@H](n3cnc4c(N(C)C)ncnc43)O[C@@H]2CO)cc1
inactive: outcome [1] | outcome [2]

Cc1cc(-c2n[nH]c(=S)n2/N=C/C(Br)=C/c2ccccc2)n[nH]1
inactive: outcome [1] | outcome [2]

CCCCCC(CC(=O)NO)C(=O)NC(C(=O)N1CCCC1CO)C(C)C (centres undefined)
inactive: outcome [1] | outcome [2]

CCC(=O)N1CCN(c2ccc(NC(=O)c3ccc([N+](=O)[O-])o3)cc2Cl)CC1
inactive: outcome [1] | outcome [2]

C[C@H]1O[C@@H](O[C@H]2[C@@H](O)C[C@H](O[C@H]3[C@@H](O)C[C@H](O[C@H]4CC[C@@]5(C)[C@H](CC[C@@H]6[C@@H]5C[C@@H](O)[C@]5(C)[C@@H](C7=CC(=O)OC7)CC[C@]65O)C4)O[C@@H]3C)O[C@@H]2C)C[C@H](O)[C@@H]1O
inactive: outcome [1] | outcome [2]

CCCC(=O)N1CCN(c2ccc(NC(=O)c3ccc([N+](=O)[O-])o3)cc2)CC1
inactive: outcome [1] | outcome [2]

Cc1cccc(N(C)S(=O)(=O)c2ccc(-c3cnc(C4CC4)o3)cc2)c1
inactive: outcome [1] | outcome [2]

C[C@@H]1CN([C@@H](C)CO)C(=O)Cc2cc(NC(=O)Nc3ccc(C(F)(F)F)cc3)ccc2O[C@@H]1CN(C)S(=O)(=O)c1ccc(Cl)cc1
inactive: outcome [1] | outcome [2]

COc1ccc(-c2cnc3c(NC=O)cc(-c4cccc(NS(C)(=O)=O)c4)cn23)cc1OC
inactive: outcome [1] | outcome [2]

O=[N+]([O-])c1ccc(O)c(-c2cc(C(F)(F)F)nc(-c3ccccc3)n2)c1
inactive: outcome [1] | outcome [2]

C=CCN1C(=O)/C(=C/c2ccc(OC(C)=O)c(OCC)c2[N+](=O)[O-])SC1=S
inactive: outcome [1] | outcome [2]

C[C@H]1CN([C@@H](C)CO)S(=O)(=O)c2ccc(C#Cc3ccncc3)cc2O[C@@H]1CN(C)C(=O)Nc1ccc2c(c1)OCO2
inactive: AC35 [3]

COc1ccccc1C#Cc1ccc([C@H]2[C@H](C#N)N(C(=O)C3CCCC3)[C@H]2CO)cc1
inactive: outcome [4]

C[C@H](CO)N1C[C@H](C)[C@@H](CN(C)S(=O)(=O)c2ccc(-c3ccccc3)cc2)OCc2cn(nn2)CCCC1=O
inactive: outcome [5] | outcome [6] | outcome [7] | max activity [8] -33.1% | outcome [9] | outcome [10] | outcome [11]

O=C(Nc1cccc(F)c1)N1CCCCN2[C@H](CO)[C@@H](c3ccc(C#Cc4ccccc4)cc3)[C@H]2C1
inactive: outcome [5] | outcome [6] | outcome [10] | outcome [11]

C[C@@H]1CCCCO[C@@H](CN(C)Cc2ccc(Cl)c(Cl)c2)[C@@H](C)CN([C@@H](C)CO)C(=O)c2cc(NC(=O)Nc3ccccc3)ccc2O1
inactive: outcome [5] | outcome [6] | outcome [2] | outcome [9] | outcome [10] | outcome [11]

Cc1cccc(-c2ccc(C3[C@@H]4CN(C(=O)Nc5ccc(C(F)(F)F)cc5)C[C@H]3N4)cc2)c1 (some centres undefined)
inactive: outcome [5] | outcome [6] | outcome [10]

C[C@@H]1CN([C@H](C)CO)C(=O)c2cc(NC(=O)Nc3ccc(F)cc3)ccc2O[C@@H](C)CCCCO[C@H]1CN(C)Cc1ccc(C(F)(F)F)cc1
inactive: outcome [5] | outcome [2] | outcome [7] | outcome [9] | outcome [10] | outcome [11]

CCn1c(/C=N/NC(=O)c2ccc(OC)cc2)nc2ccccc21
inactive: AC35 [3]

C[C@@H]1CN([C@H](C)CO)C(=O)c2cc(NC(=O)Nc3ccccc3)ccc2O[C@@H](C)CCCCO[C@H]1CN(C)Cc1ccc(C(F)(F)F)cc1
inactive: outcome [5] | outcome [6] | outcome [2] | outcome [10] | outcome [11]

C[C@@H]1CN([C@@H](C)CO)C(=O)Cc2cc(NC(=O)CCCCCC(=O)Nc3ccccc3N)ccc2O[C@@H]1CN(C)Cc1ccc(C(F)(F)F)cc1
inactive: outcome [5] | outcome [6] | outcome [7] | outcome [9] | outcome [10]

CCCC#Cc1ccc([C@@H]2[C@@H](C#N)N(C(=O)C3CCCCC3)[C@H]2CO)cc1
inactive: outcome [5] | outcome [6] | outcome [7] | outcome [9] | outcome [10]

C[C@H]1CN([C@@H](C)CO)C(=O)Cc2cc(NC(=O)NC3CCCCC3)ccc2O[C@@H]1CN(C)Cc1ccc(-c2ccccc2)cc1
inactive: outcome [5] | outcome [6] | outcome [7] | max activity [8] 18.6% [at 1 µM, hits give low values] | outcome [9] | outcome [10] | outcome [11]

COc1ccccc1C#Cc1ccc2c(c1)O[C@@H](CN(C)Cc1ccncc1)[C@H](C)CN([C@H](C)CO)S2(=O)=O
inactive: outcome [5] | outcome [6] | outcome [9] | outcome [10]

COc1ccccc1C#Cc1ccc2c(c1)O[C@@H](CN(C)Cc1ccncc1)[C@H](C)CN([C@@H](C)CO)S2(=O)=O
inactive: outcome [5] | outcome [6] | outcome [7] | max activity [8] 20.3% [at 8 µM, hits give low values] | outcome [9] | outcome [10]

C[C@@H]1CCCCO[C@H](CN(C)Cc2ccc(C(F)(F)F)cc2)[C@@H](C)CN([C@@H](C)CO)C(=O)c2cc(NC(=O)Nc3ccc(F)cc3)ccc2O1
inactive: outcome [5] | outcome [2] | outcome [9]

CN1c2ccc(-c3cccc(C#N)c3)cc2[C@H]2[C@H](CCN2S(=O)(=O)c2ccccc2F)[C@H]1CO
inactive: outcome [5] | outcome [2] | outcome [9]

C[C@@H]1CCCCO[C@H](CN(C)S(=O)(=O)c2ccc(F)cc2)[C@H](C)CN([C@@H](C)CO)C(=O)c2cc(NS(=O)(=O)c3ccc(Cl)cc3)ccc2O1
inactive: outcome [5] | outcome [6] | outcome [7] | max activity [8] -28.2% | outcome [9] | outcome [10] | outcome [11]

CCOc1cc2[nH]c(=S)n(Cc3ccc(C(=O)N4CCN(C)CC4)cc3)c(=O)c2cc1OCC
inactive: AC35 [3]

C[C@@H]1CN([C@H](C)CO)C(=O)c2cc(NS(=O)(=O)c3ccc(Cl)cc3)ccc2O[C@@H](C)CCCCO[C@H]1CN(C)C(=O)Nc1ccc(C(F)(F)F)cc1
inactive: outcome [5] | outcome [2] | outcome [9]

C[C@@H]1CN([C@H](C)CO)C(=O)c2cc(NS(=O)(=O)c3ccc(F)cc3)ccc2O[C@@H](C)CCCCO[C@@H]1CN(C)Cc1ccccc1
inactive: outcome [5] | outcome [6] | outcome [7] | outcome [9] | outcome [10]

COc1ccc(S(=O)(=O)Nc2ccc3c(c2)C(=O)N([C@@H](C)CO)C[C@H](C)[C@@H](CN(C)C(=O)Nc2ccc(F)cc2)OCCCC[C@H](C)O3)cc1
inactive: outcome [5] | outcome [6] | outcome [7] | max activity [8] -15.3% | outcome [9] | outcome [10] | outcome [11]

C[C@@H]1CN([C@H](C)CO)C(=O)c2cc(NC(=O)Nc3ccccc3)ccc2O[C@@H](C)CCCCO[C@@H]1CN(C)Cc1ccc(Cl)c(Cl)c1
inactive: outcome [5] | outcome [7]

COc1cccc(-c2ccc3c(c2)[C@H]2[C@H](CCN2S(=O)(=O)c2ccccc2F)[C@@H](CO)N3)c1
inactive: outcome [5] | outcome [6] | outcome [2] | outcome [9] | outcome [10]

C[C@@H]1CN([C@H](C)CO)C(=O)c2cc(NC(=O)Nc3ccc(F)cc3)ccc2O[C@@H](C)CCCCO[C@@H]1CN(C)Cc1ccc(C(F)(F)F)cc1
inactive: outcome [5] | outcome [2] | outcome [7] | outcome [9] | outcome [10]

Cc1noc(C)c1NC(=O)Nc1ccc2c(c1)CC(=O)N([C@@H](C)CO)C[C@@H](C)[C@@H](CN(C)Cc1ccc(Cl)c(Cl)c1)O2
inactive: AC35 [3]

C[C@@H]1CN([C@@H](C)CO)S(=O)(=O)c2ccc(C#Cc3ccncc3)cc2O[C@H]1CN(C)C(=O)Nc1ccc2c(c1)OCO2
inactive: outcome [5] | outcome [6] | outcome [2] | outcome [7] | outcome [11]

COc1ccc(CN(C)C[C@H]2OCCCC[C@H](C)Oc3ccc(NC(=O)Nc4ccc(C(F)(F)F)cc4)cc3C(=O)N([C@H](C)CO)C[C@H]2C)cc1
inactive: outcome [5] | outcome [6] | outcome [2] | outcome [9] | outcome [10]

C[C@@H]1CCCCO[C@H](CN(C)Cc2ccc(C(F)(F)F)cc2)[C@@H](C)CN([C@@H](C)CO)C(=O)c2cc(NC(=O)Cc3ccccc3)ccc2O1
inactive: outcome [5] | outcome [6] | outcome [2] | outcome [9] | outcome [10] | outcome [11]

C[C@H](CO)N1C[C@H](C)[C@@H](CN(C)C(=O)c2ccc3c(c2)OCO3)Oc2cc(C#Cc3ccccc3F)ccc2S1(=O)=O
inactive: outcome [5] | outcome [2] | outcome [7] | max activity [8] -4.28% | outcome [9] | outcome [10] | outcome [11]

C[C@@H]1CCCCO[C@H](CN(C)C(=O)Nc2cccc3ccccc23)[C@H](C)CN([C@@H](C)CO)C(=O)c2cc(NS(=O)(=O)c3ccc(Cl)cc3)ccc2O1
inactive: outcome [5] | outcome [6] | outcome [9] | outcome [10]

C#CCN(C[C@@H]1[C@@H](OC(=O)NCc2ccccc2F)[C@@H](OC(=O)NCc2ccccc2F)Cn2c(=O)ccc(=O)n21)S(=O)(=O)c1ccc(C)cc1
inactive: outcome [5] | outcome [2]
